NadD block: blocks S. aureus nicotinate mononucleotide adenylyltransferase; purified NadD enzyme, colorimetric absorbance read-out; inhibition, % at 20 µM; 0.78% of 360,000 active; AID 602399; in the data active = inhibition above about 26%
PP1 inh: PP1-alpha (human) inhibition in PP5 counter-screen | AID 2235 | 0.9% of 320,000 active | inhibition, % at 6.7 µM | purified PP1alpha, OMFP fluorescence;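 active = inhibition above the mean inhibition of all tested compounds plus 3 SD, computed separately for each screening campaign, cut at about 15% in these data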
Target sequence (P62136 whole entry, looked up): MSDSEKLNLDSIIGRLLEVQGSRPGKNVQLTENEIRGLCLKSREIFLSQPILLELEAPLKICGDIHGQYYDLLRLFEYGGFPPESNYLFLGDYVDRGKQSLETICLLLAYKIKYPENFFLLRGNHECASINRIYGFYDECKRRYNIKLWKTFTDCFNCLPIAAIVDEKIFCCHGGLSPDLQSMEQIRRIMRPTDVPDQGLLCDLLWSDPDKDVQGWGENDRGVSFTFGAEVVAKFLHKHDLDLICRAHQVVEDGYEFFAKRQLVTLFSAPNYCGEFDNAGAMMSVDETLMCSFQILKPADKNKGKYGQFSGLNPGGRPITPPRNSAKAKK
Exocytosis inh: lytic granule exocytosis inhibition. inhibition, % at 10 µM. 0.66% of 360,000 active. TALL-104 LAMP-1 surface exposure, flow cytometry; cells stimulated with thapsigargin and PMA;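 active = inhibition above about 55%, limit read from the data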
Beta2AR agonist: human beta-2 adrenergic receptor agonism by FAP; Am2.2-beta2AR cells, FAP receptor internalization, flow cytometry; 0.43% of 340,000 active; P07550; response, % (concentration not given with the values);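 active = response above a set limit, near 3 SD of response in nonfluorescent compounds, cut at about 42% in these data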
GRK2 aptamer HTS: human GRK2 inhibition via aptamer displacement; 0.59% of 330,000 active; inhibition of aptamer binding, % at 10 µM; P25098; bead flow cytometry, FAM-aptamer displacement from GRK2;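 active = inhibition of aptamer binding above 40%, roughly 3 SD of noise, on plates passing a quality check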;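 note: median bead fluorescence of bound FAM aptamer so fluorescent compounds give negative values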
NadD inh conf: confirmation of Staphylococcus aureus NadD inhibitors | shares compounds with NadD block | purified S. aureus NadD, colorimetric enzyme assay | inhibition, % at 20 µM | 13% of 2,000 active; in the data active = inhibition mostly above about 42%, no sharp cut-off; inactive = mostly below about 42%
* = called active by the depositor; x = no result given. A selection: hits, their analogues and other compounds. The true share with any hit is near 2.9%.

SMILES	NadD block	PP1 inh	Exocytosis inh	Beta2AR agonist	GRK2 aptamer HTS	NadD inh conf
CCN(CC)C(=S)Sc1c(-c2ccccc2)c2cc(Cl)ccc2[nH]c1=O	39*	0	-1	3	1	0
C#CCOCCOCCOCCNc1nc(N2CCN(C(=O)[C@H](C(C)C)n3cc(CCO)nn3)CC2)nc(N2CCN(C(=O)[C@H]([C@@H](C)CC)n3cc(CCCCN)nn3)CC2)n1	-2	0	4	7	4	x
Cn1c2ccccc2c2cc(/C=N/NC(=O)c3cc(O)ccc3O)ccc21	49*	14	5	8	10	52*
O=C(N/N=C/c1ccncc1)c1sc2ccccc2c1Cl	7	1	-2	1	0	x
O=C(C1=C[C@@H]2[C@H]3C(=O)N(c4ccc(Cl)cc4)C(=O)[C@H]3[C@@H](C(=O)c3ccc(Cl)cc3)N2C=C1)c1ccccc1	43*	14	0	0	2	0
Cc1ccc(/C=N/NC(=O)CSc2nc3ccccc3c(=O)n2-c2ccccc2C)s1	50*	6	1	-15	0	34
CC(C)NCC(O)COc1ccc2c(c1)CCC2 (centres undefined)	-4	-1	-3	-6	3	x
CS(=O)(=O)c1ccc(-n2nnc3ccccc32)c([N+](=O)[O-])c1	3	-3	-1	-3	0	x
O=C1c2ccccc2C(=O)c2c(O)c(O)cc(O)c21	14	x	2	11	0	x
Cc1ccc([N+](=O)[O-])cc1N/C=C1\CCCCC1=O	-2	-3	-1	-5	7	x
CCc1nc2c(OCCn3cccc3)cccn2c1N(C)C(=O)C1CC1	0	x	-7	x	x	x
Nc1nc2c(Br)ccc(Br)c2cc1C(=O)NCc1cccc2ccccc12	41*	x	-8	x	x	4
COC(=O)CCCC1=CC2=CC(=O)C(C)(OC(=O)c3cccs3)C(=O)C2=CN1CCc1c[nH]c2ccccc12 (centres undefined)	14	9	-1	6	4	x
C[C@@H]1CCCCO[C@H](CN(C)S(=O)(=O)c2ccc(F)cc2)[C@@H](C)CN([C@H](C)CO)C(=O)c2cc(NC(=O)Nc3ccc(C(F)(F)F)cc3)ccc2O1	35*	x	2	x	x	-2
COc1cc(CCC(=O)NCc2ccc(S(N)(=O)=O)cc2)cc(OC)c1OC	1	-3	20	21	1	x
CCc1ccc(N(CC(=O)NCc2ccco2)C(=O)CCC(=O)Nc2ccccn2)cc1	24*	-2	-6	7	0	4
COC(=O)c1ccc(C23CC4(C2)[C@H](CN(Cc2cccnc2)[C@@H]4c2ccccc2)C3c2ccccc2)cc1 (some centres undefined)	22	8	-6	0	0	x
O=S(=O)(Nc1c(S(=O)(=O)c2ccccc2)c2nc3ccccc3nc2n1C1CCCCC1)c1ccccc1	32*	8	28	18	3	48*
O=C(NCc1ccccc1)/C(=C\c1ccc(F)cc1)NC(=O)c1ccco1	-3	x	2	x	x	x
CCOc1cc(/C=C2\N=C(SCC)SC2=O)cc([N+](=O)[O-])c1OC(C)=O	30*	6	-2	7	2	3
CCOc1ccc(/C=C/C(=O)c2cc(Br)ccc(=O)c2O)cc1	32*	14	3	15	5	15
O=C(Nc1ccn(CCCN(CCCn2ccc(NC(=O)OCc3ccccc3)nc2=O)CCc2cc3ccccc3[nH]2)c(=O)n1)OCc1ccccc1	70*	x	2	20	x	55*
CCCCN(C=O)c1c(CC)nc2ccc(C(=O)N3CCCCC3)cn12	2	x	-2	x	x	x
CC1=CC(C)(C)n2c(O)c(C3=NC(=S)NC3=O)c3cc(OC(=O)c4cccc5ccccc45)cc1c32	55*	-5	1	19	0	6
Cn1c(SCC(=O)Nc2ccc3c(c2)OCCO3)nnc1-c1ccncc1	1	4	-5	1	2	x
Cc1cc2nc(-c3ccc(SCC(=O)Nc4ccc(S(=O)(=O)NC5CC5)cc4)nc3)[nH]c2cc1C	40*	10	-4	10	0	44
CCOC(=O)c1csc(NC(=O)c2cc3ccccc3o2)n1	-2	1	-3	11	1	x
CCCn1c(C(C)Nc2nc(-c3ccc(Cl)c([N+](=O)[O-])c3)cs2)nc2cc(Cl)c(N3CCCCC3)cc21 (centres undefined)	33*	-1	3	-6	2	5

Source: PubChem
